# Active and inactive are the calls of the source.
# Assays:
# [1] = optical density shifts of acrAB sulA E. coli – strain DRC41, OD650, 48 h, E. coli filamentation inducer project, primary screen (AID 1152); conditions: higher = more signal, called active from +8 up or from −8 down;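 also: E. coli MC1000 strain DRC41 lacking acrAB efflux pump and sulA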
# [2] = probe aLefty1 binding on compound microarray – biochemical, small-molecule microarray, 635/667 nm fluorescence, primary screen (AID 1153); conditions: higher = more signal;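 also: score merges spot fluorescence with signal-to-noise ratio from the scanned slide images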
# [3] = plasmodial surface anion channel blockers, osmotic lysis – cell-based, P. falciparum Indochina, OD700, 1 h, primary screen (AID 1154); conditions: P. falciparum Indochina infected RBC osmotic lysis, higher = more signal, called active from +8 up or from −8 down
# [4] = plasmodial surface anion channel blockers, osmotic lysis – cell-based, P. falciparum Indochina, OD700, 2 h, primary screen (AID 1155);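 also: lysis reports solute entry through the parasite surface anion channel PSAC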; conditions: P. falciparum Indochina infected erythrocytes, higher = more signal, called active from +8 up or from −8 down
# [5] = changes in parasitized red cell lysis, either direction – P. falciparum Indochina, OD700, 3 h, PSAC antagonist project, primary screen (AID 1156); conditions: P. falciparum-infected erythrocytes, osmotic lysis, higher = more signal, called active from +8 up or from −8 down
# [6] = plasmodial surface anion channel blockers, osmotic lysis – cell-based, P. falciparum Indochina, OD700, 18 h, primary screen (AID 1157); conditions: P. falciparum Indochina infected erythrocytes, osmotic lysis OD700, 18 h; higher = more signal, called active from +8 up or from −8 down
# [7] = S6 kinase pathway phospho-S6 level changes – cell-based, A549, cytoblot, luminescence, serum-stimulated, primary screen (AID 1158); conditions: 5 h, higher = more signal;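 also: serum-stimulated A549 lung adenocarcinoma cells; signal is phosphorylated S6 detected by cytoblot immunostaining with HRP secondary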
# [8] = target: NADPH oxidase 2 (Homo sapiens) (UniProt P04839); assay: compounds shifting NOX2 Amplex Red fluorescence – cell-based, HEK293-NOX2, PMA-stimulated, NOX inhibitor project, primary screen (AID 1159); conditions: 45 min, higher = more signal, called active from +8 up or from −8 down; also: test concentration not given here
# [9] = target: NADPH oxidase 4 (Homo sapiens) (UniProt Q9NPH5); assay: compounds shifting NOX4 Amplex Red fluorescence – cell-based, HEK293-NOX4, tetracycline-induced, NOX inhibitor project, primary screen (AID 1160); conditions: HEK293-NOX4, Amplex Red H2O2 fluorescence, 45 min; higher = more signal, called active from +8 up or from −8 down
# [10] = target: NADPH oxidase 5 (Homo sapiens) (UniProt Q96PH1); assay: compounds shifting NOX5 Amplex Red fluorescence – cell-based, HEK293-NOX5, NOX inhibitor project, primary screen (AID 1161); conditions: HEK293-NOX5, ionomycin, 45 min, higher = more signal
# Chain of NADPH oxidase 5 (Homo sapiens) (Q96PH1 whole entry, looked up): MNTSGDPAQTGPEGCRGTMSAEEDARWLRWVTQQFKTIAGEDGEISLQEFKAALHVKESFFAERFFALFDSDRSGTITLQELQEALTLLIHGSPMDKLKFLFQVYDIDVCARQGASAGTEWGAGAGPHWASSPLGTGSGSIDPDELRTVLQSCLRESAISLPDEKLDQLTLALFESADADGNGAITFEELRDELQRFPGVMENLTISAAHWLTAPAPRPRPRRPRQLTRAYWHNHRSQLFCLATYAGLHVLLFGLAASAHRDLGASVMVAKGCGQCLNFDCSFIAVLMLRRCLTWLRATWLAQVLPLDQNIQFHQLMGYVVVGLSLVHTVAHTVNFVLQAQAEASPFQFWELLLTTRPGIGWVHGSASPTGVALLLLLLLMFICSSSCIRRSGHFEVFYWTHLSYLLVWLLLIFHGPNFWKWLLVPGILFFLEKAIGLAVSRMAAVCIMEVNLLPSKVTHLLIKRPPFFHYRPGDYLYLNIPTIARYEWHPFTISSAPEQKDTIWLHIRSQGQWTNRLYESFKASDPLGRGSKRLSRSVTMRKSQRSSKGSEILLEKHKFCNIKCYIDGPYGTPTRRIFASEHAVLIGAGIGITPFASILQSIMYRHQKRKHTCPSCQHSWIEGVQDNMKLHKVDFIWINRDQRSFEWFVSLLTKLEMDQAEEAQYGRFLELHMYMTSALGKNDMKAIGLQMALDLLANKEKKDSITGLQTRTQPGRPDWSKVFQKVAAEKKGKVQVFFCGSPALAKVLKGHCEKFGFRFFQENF
# Chain of NADPH oxidase 4 (Homo sapiens) (Q9NPH5 whole entry, looked up): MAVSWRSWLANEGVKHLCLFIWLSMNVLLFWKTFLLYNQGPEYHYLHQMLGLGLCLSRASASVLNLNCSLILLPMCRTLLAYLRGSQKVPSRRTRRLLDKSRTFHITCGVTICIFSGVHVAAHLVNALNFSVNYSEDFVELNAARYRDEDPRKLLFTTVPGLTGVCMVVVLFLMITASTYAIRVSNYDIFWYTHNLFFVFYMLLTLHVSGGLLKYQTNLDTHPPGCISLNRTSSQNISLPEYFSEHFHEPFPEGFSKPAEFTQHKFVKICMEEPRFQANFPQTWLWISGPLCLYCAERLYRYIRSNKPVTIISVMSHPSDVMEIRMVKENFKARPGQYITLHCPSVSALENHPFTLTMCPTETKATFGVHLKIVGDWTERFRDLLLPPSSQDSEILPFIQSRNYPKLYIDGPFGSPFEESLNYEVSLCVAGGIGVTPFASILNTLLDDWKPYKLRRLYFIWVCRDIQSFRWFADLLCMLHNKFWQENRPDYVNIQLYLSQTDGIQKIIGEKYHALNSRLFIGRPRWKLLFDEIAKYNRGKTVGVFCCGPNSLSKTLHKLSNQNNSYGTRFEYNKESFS
# Chain of NADPH oxidase 2 (Homo sapiens) (P04839 whole entry, looked up): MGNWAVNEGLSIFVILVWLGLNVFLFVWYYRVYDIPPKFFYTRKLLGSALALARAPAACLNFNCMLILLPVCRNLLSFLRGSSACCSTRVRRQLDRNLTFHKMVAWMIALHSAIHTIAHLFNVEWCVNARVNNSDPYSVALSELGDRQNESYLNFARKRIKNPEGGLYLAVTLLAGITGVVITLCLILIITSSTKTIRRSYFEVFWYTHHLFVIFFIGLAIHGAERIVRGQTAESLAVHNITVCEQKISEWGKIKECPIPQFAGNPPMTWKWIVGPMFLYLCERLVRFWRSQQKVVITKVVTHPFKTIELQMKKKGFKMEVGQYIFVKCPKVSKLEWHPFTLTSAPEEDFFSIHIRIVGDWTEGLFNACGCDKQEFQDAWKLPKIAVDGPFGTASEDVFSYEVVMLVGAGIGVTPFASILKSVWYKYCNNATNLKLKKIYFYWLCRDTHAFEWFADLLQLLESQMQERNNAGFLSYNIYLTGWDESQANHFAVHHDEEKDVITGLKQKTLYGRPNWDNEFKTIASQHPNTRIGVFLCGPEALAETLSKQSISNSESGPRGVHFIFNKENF
SMILES,z-score [1],composite z-score [2],z-score [3],z-score [4],z-score [5],z-score [6],z-score [7],z-score [8],z-score [9],z-score [10]
CC1=C2[C@@H](CCc3ccccc3)OB(O)C[C@@H]2[C@@H]2C(=O)N(C)C(=O)[C@@H]2C1,-0.155 (inactive),0.035,1.45 (inactive),0.454 (inactive),-0.249 (inactive),0.255 (inactive),-0.391,0.162 (inactive),0.234 (inactive),-0.54
CCCNC(=O)[C@@]1(Sc2ccc(C)cc2)CC(=O)N(C2Cc3ccccc3C2)[C@@H]1c1ccc(CO)cc1I,0.815 (inactive),0.844,9.9 (active),2.14 (inactive),-0.377 (inactive),0.695 (inactive),-0.303,0.716 (inactive),-0.892 (inactive),0.67
C=C[C@H](C)[C@H](OC(=O)Nc1ccc(SC)cc1)c1ccc(OCCO)cc1,-1.79 (inactive),0.329,27.6 (active),15.6 (active),1.91 (inactive),0.184 (inactive),1.58,-0.831 (inactive),-0.356 (inactive),-0.756
COc1cc2c(cc1O)C(c1cccs1)N(Cc1cc3c(cc1Br)OCO3)CC2 (stereo not given),-1.8 (inactive),-0.566,10.2 (active),2.26 (inactive),-1.06 (inactive),1.41 (inactive),0.0127,-4.19 (inactive),-2.38 (inactive),-2.26
CCCC[C@@H](O)C1=C(COC)C[C@H]2C(=O)N(C)C(=O)[C@H]2[C@H]1CO,2.54 (inactive),0.218,-0.179 (inactive),-1.31 (inactive),-1.12 (inactive),-2.19 (inactive),1.59,-0.342 (inactive),0.564 (inactive),0.819
C=CC[C@]1(C(=O)N2CCOCC2)COC(c2ccc(OCCCO)cc2)=N1,0.323 (inactive),0.43,5.33 (inactive),0.2 (inactive),0.638 (inactive),0.301 (inactive),0.0334,-2.25 (inactive),-0.335 (inactive),-0.859
COCC(=C=CC[C@H](O)c1ccccc1OCCO)C[C@H](O)c1ccccn1,0.769 (inactive),-0.224,3.61 (inactive),1.12 (inactive),1.74 (inactive),0.382 (inactive),0.658,0.251 (inactive),-0.831 (inactive),-0.926
O=C1C2C=CC(C(O)C3CC=CCC3)N(Nc3ccccc3)C2C(=O)N1c1ccccc1 (stereo not given),-1.5 (inactive),0.663,3.38 (inactive),-0.228 (inactive),1.53 (inactive),-1.33 (inactive),0.879,-3.1 (inactive),-4.95 (inactive),-6.07
COc1ccc(CCNC(=O)[C@@]2(Sc3ccc(C)cc3)CC(=O)N(Cc3ccccc3C(F)(F)F)[C@@H]2c2ccc(CO)cc2I)cc1,0.729 (inactive),0.0701,7.89 (inactive),1.43 (inactive),0.932 (inactive),0.844 (inactive),-0.513,0.933 (inactive),-2.09 (inactive),0.713
COC(=O)C1=CC(CCCO)=CC(c2ccc(CN3CCCC3)cc2)N(Cc2cccc(OC(F)(F)F)c2)C=C1C(=O)OC (stereo not given),-0.418 (inactive),0.241,0.119 (inactive),-0.984 (inactive),0.456 (inactive),-2.27 (inactive),1.38,0.439 (inactive),-0.351 (inactive),0.628
CCCC#C[Si](O[C@H](CC)c1cn([C@H](C)c2ccccc2)nn1)(C(C)C)C(C)C,2.53 (inactive),0.28,1.01 (inactive),1.05 (inactive),-0.302 (inactive),0.357 (inactive),0.364,0.177 (inactive),0.00728 (inactive),0.7
CCCN1C(=O)[C@@]2(Cc3ccccc31)N=C(c1ccc(OCCCO)cc1)O[C@H]2c1ccccc1,-0.621 (inactive),0.396,18.6 (active),3.99 (inactive),2.49 (inactive),0.986 (inactive),-0.408,-0.135 (inactive),-0.123 (inactive),-1.61
COc1ccc([Si](C)(C)[C@@H]2[C@@H](CC(=O)N3CCC[C@H]3CO)O[C@]3(C(=O)N(Cc4cccc(N5C(=O)COc6ccccc65)c4)c4ccccc43)[C@H]2C)cc1,-0.194 (inactive),0.0005,3.76 (inactive),1.41 (inactive),-1.47 (inactive),0.646 (inactive),0.324,2.66 (inactive),1.74 (inactive),4.12
COCCOC(=O)N1C(=O)[C@@]2(c3cc(C#CC4(O)CCCCCC4)ccc31)[C@H](c1ccc(O)cc1)N1[C@H](c3ccccc3)[C@H](c3ccccc3)OC(=O)[C@H]1[C@@H]2C(=O)N1CCN(c2ncccn2)CC1,-0.533 (inactive),0.477,0.138 (inactive),0.525 (inactive),-0.166 (inactive),-0.0236 (inactive),0.159,1.54 (inactive),0.996 (inactive),1.11
CCCCCCCCCCC(O)C1C=CC2C(=O)N(c3ccccc3)C(=O)C2N1Nc1ccc(C#N)cc1 (stereo not given),-1.08 (inactive),0.571,6.7 (inactive),2.33 (inactive),0.0103 (inactive),2.3 (inactive),-0.817,-1.32 (inactive),0.0477 (inactive),-0.266
Cn1cccc1C(O)C1C=CC2C(=O)N(c3ccccc3)C(=O)C2N1Nc1ccccc1 (stereo not given),-0.548 (inactive),0.358,2.42 (inactive),1.31 (inactive),0.361 (inactive),1.44 (inactive),-0.55,-1.34 (inactive),-1.94 (inactive),-1.81
O=C(O)[C@@H]1[C@@H]2C(=O)N(c3ccccc3)C(=O)[C@@H]2C[C@@H]1Sc1ccccc1,-1.52 (inactive),-0.0573,0.919 (inactive),0.544 (inactive),0.0175 (inactive),0.631 (inactive),-0.381,0.312 (inactive),-0.541 (inactive),-0.295
CC(C)C(CO)N1C(=O)[C@@H]2C3C(=O)OCCC/C=C\[C@H]3OC23C=CCN(Cn2nnc4ccccc42)C(=O)[C@@H]13 (stereo not given in full),0.302 (inactive),-0.147,0.897 (inactive),-0.364 (inactive),-0.443 (inactive),0.234 (inactive),1.36,1.23 (inactive),0.806 (inactive),1.51
O=C1CS(=O)(=O)C(c2cccc([N+](=O)[O-])c2)N1c1ccccc1 (stereo not given),2.48 (inactive),0.683,-0.625 (inactive),-1.38 (inactive),-0.903 (inactive),-1.68 (inactive),1.93,0.227 (inactive),0.38 (inactive),1.79
Cc1ccc(NN2C(C(O)c3c(F)cccc3Cl)C=CC3C(=O)N(C4CCCCC4)C(=O)C32)cc1 (stereo not given),0.0905 (inactive),0.23,12.9 (active),1.86 (inactive),2.45 (inactive),0.902 (inactive),-0.319,-1.41 (inactive),-0.336 (inactive),-1.67
COc1ccc([Si](C)(C)[C@@H]2[C@@H](CCO)O[C@]3(C(=O)N(Cc4cccc(NC(=O)[C@H](C)O)c4)c4ccccc43)[C@H]2C)cc1,-1.19 (inactive),0.286,9.14 (active),2.91 (inactive),-1.04 (inactive),1.35 (inactive),-0.472,-0.881 (inactive),0.436 (inactive),-0.256
CCOC(=O)C[C@H]1[C@H](OC(=O)c2ccccc2-c2ccccc2)[C@@H](NC(=O)c2ccc3ccccc3c2)c2cc(OCCCO)ccc2N1C(=O)c1ccccc1,0.142 (inactive),-0.152,1.05 (inactive),0.844 (inactive),0.652 (inactive),0.23 (inactive),-0.0193,0.595 (inactive),0.89 (inactive),1.53
COc1cc2c(cc1O)C(C1CC1)N(C)CC2 (stereo not given),0.941 (inactive),-0.0538,1.79 (inactive),0.546 (inactive),0.0776 (inactive),0.573 (inactive),-0.0452,-4.61 (inactive),-2.57 (inactive),-2.96
C=C(COC)/C(=C/C[C@H](OC(=O)c1ccncc1)c1ccc(CO)o1)c1cnc2ccccc2c1,-0.504 (inactive),0.213,6.19 (inactive),0.807 (inactive),1.35 (inactive),0.307 (inactive),-0.959,1.13 (inactive),-0.163 (inactive),-0.377
COCCOC(=O)N1C(=O)[C@@]2(c3cc(C#CC4=CCCCC4)ccc31)[C@H](c1ccccc1OCCO)N1[C@H](c3ccccc3)[C@H](c3ccccc3)OC(=O)[C@H]1[C@@H]2C(=O)NC[C@H](O)c1ccccc1,-0.801 (inactive),0.457,1.34 (inactive),2.19 (inactive),-1.61 (inactive),0.703 (inactive),-0.0585,1.79 (inactive),0.529 (inactive),1.81
